Data published in the supplement of paper PMC12636033.
± gives the standard deviation of the averaged measurements. Whole data set: some 33,000 sequences, median “E-score (rank enrichment, -0.5 to 0.5)” near -0.0068, cut for the highest 2% near 0.24. Many of the other results were omitted from the sample, so the highest values are more common in it than they were.

Test system: muMax20 (Max(13-93) K31hArg/K57hArg, M65Nle)
Assay: PBM 8-mer E-score (E-score (rank enrichment, -0.5 to 0.5)); higher = stronger preferential binding
Procedure: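 Protein binding microarray (universal PBM chip covering all 10-mers in fixed probe flanks) with chemically synthesized human Max(13-93) bHLH-LZ analogs (not full-length Max) bearing noncanonical residues (hArg, Tha, Aib, Nle at 65) and aromatic Cys staples. Read-out per 8-mer (and its reverse complement): E-score (rank-based enrichment, -0.5 to 0.5) and Z-score of median probe intensity.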

Sequence	PBM 8-mer E-score
AAATCAAG	0.141 ± 0.028
TTAAACAA	0.0932 ± 0.11
CAGTAGAC	-0.021 ± 0.044
ACATGCAC	0.185 ± 0.034
ACAGCGGA	-0.0346 ± 0.033
GAGCAGCC	-0.196 ± 0.0049
CTGTGAGC	-0.113 ± 0.058
ATACTTTC	0.127 ± 0.013
CATGATTA	0.281 ± 0.049
CTGTAATA	0.175 ± 0.023
ACATTTAA	0.258 ± 0.14
ATGTAAAA	0.221 ± 0.049
GAGATGGC	0.0296 ± 0.023
GGGTAATA	0.117 ± 0.078
TCGCTACA	0.115 ± 0.042
ACGTATCT	0.0322 ± 0.12
CCGTCCCA	0.0086 ± 0.03
CCAATGAG	-0.095 ± 0.001
ACAGAATG	0.088 ± 0.021
CGATATAC	0.0102 ± 0.0034
ACCCGAGG	-0.1291 ± 0.0004
AATATTAT	0.25 ± 0.026
AAACATAA	0.246 ± 0.1
AAGGCCGC	-0.00405 ± 0.027
GACGCGGC	-0.105 ± 0.025

Sequence	PBM 8-mer E-score
AGCGATTC	-0.0904 ± 0.024
AGCTCTTG	0.00816 ± 0.055
ATTGTAAA	0.244 ± 0.021
ACACGTGC	0.452 ± 0.05
AAAGCATT	0.1 ± 0.0071
GTATTAGA	0.213 ± 0.0064
CACATGCG	0.172 ± 0.11
AAAACATG	0.279 ± 0.027
AGAGTTCA	-0.124 ± 0.038
ACATGTAA	0.249 ± 0.034
AATAGGTA	0.251 ± 0.073
CTATCGTC	-0.0258 ± 0.024
ACGAAGCG	-0.0243 ± 0.071
CTATGCCC	-0.0261 ± 0.02
CCGGATAA	-0.0458 ± 0.13
GGACGTGA	-0.122 ± 0.048
ATTGCAAA	0.0872 ± 0.083
CATAAGAG	0.0912 ± 0.02
CGGTATGA	-0.017 ± 0.021
CGCGTGAG	0.122 ± 0.034
CTAATGTA	0.1481 ± 0.0014
ACGTTATG	0.282 ± 0.057
CCTATATC	-0.0516 ± 0.071
ACTAATAC	0.158 ± 0.089
CTATAACC	0.0519 ± 0.0013

Sequence	PBM 8-mer E-score
GGAACAAA	0.171 ± 0.014
AGTATAGC	-0.0321 ± 0.19
ACCATGTG	0.359 ± 0.078
AGGGGTAG	0.123 ± 0.011
GCATTAAC	0.0389 ± 0.091
AAACACGA	0.194 ± 0.04
CATGTTAC	0.123 ± 0.025
CATGTCTA	0.0944 ± 0.042
GACACGAC	0.0582 ± 0.097
CCGAAAAG	0.0771 ± 0.15
CAGCCAAG	-0.147 ± 0.066
CGTTGGGA	-0.0152 ± 0.0038
TAGTGTGA	0.15 ± 0.12
ATGCATGC	0.198 ± 0.11
ATATCTTC	0.273 ± 0.027
ATTCATTC	0.287 ± 0.035
CCCACAAA	0.183 ± 0.015
CAGAGTTA	-0.06527 ± 0.00021
ACATGTCC	0.132 ± 0.091
AATCACGT	0.385 ± 0.046
ATACAACG	0.203 ± 0.026
AGTACATA	0.147 ± 0.081
AGTAATAG	0.227 ± 0.078
GCAAATCA	-0.0323 ± 0.096
ATAATGTC	0.0566 ± 0.18

Sequence	PBM 8-mer E-score
CTATAATA	0.165 ± 0.0056
CATTGATC	0.196 ± 0.028
AAAGCATA	0.249 ± 0.045
CTGATGTA	-0.0502 ± 0.023
AGGATGCG	-0.118 ± 0.034
CACGCGAC	0.245 ± 0.15
ACGTGTAA	0.327 ± 0.048
ATGTTGTG	0.145 ± 0.062
GTGGGCAA	0.0632 ± 0.065
ACCAAAAT	0.168 ± 0.03
TCATGTAA	0.112 ± 0.08
GCACGTGA	0.392 ± 0.1
AGGGGAAG	-0.0693 ± 0.071
AACAAATC	0.243 ± 0.016
GGCAGAAA	0.135 ± 0.072
CGTCTACA	-0.0683 ± 0.077
GACACCAA	-0.0812 ± 0.037
ATTAAATA	0.2 ± 0.025
ACACGTGA	0.432 ± 0.055
CAGGCTTC	-0.0969 ± 0.0043
AATCAGCA	0.0143 ± 0.044
AATTAAAG	0.108 ± 0.13
AGATGGTG	-0.0739 ± 0.067
CCGTGCAG	-0.128 ± 0.047
ACAATGCG	0.0438 ± 0.031

Sequence	PBM 8-mer E-score
AGCATTAC	-0.0675 ± 0.077
AATTGGCC	-0.0791 ± 0.05
ACATAAAA	0.229 ± 0.019
TCGGGTAA	0.00741 ± 0.027
ACGTGTTA	0.321 ± 0.015
GCGTCAAA	-0.0402 ± 0.15
GATATACA	0.0962 ± 0.0042
GAAGAGGC	-0.108 ± 0.083
ACACACGG	0.00898 ± 0.047
ACCTGGCG	-0.256 ± 0.014
GGTGTGTA	0.159 ± 0.11
ACACAGGA	0.0105 ± 0.0057
CGGCCACC	-0.305 ± 0.094
AAGTGTCT	0.0152 ± 0.031
CCACGTAG	-0.156 ± 0.06
TGAATCCA	0.0507 ± 0.048
AAGATAGT	0.0344 ± 0.11
CAAGCTGA	-0.175 ± 0.11
ACACACGA	0.188 ± 0.037
ACATGCAA	0.16 ± 0.046
ATAAACTA	0.276 ± 0.041
AATACACT	0.188 ± 0.042
GATGTGAC	-0.206 ± 0.059
AAATAACA	0.204 ± 0.018
GCCTCGGA	-0.187 ± 0.058

Sequence	PBM 8-mer E-score
CACGGTTA	0.00552 ± 0.11
GAACAATA	0.0766 ± 0.03
AACGTGGA	0.162 ± 0.015
CGACCTGC	-0.105 ± 0.063
AATAAAAC	0.271 ± 0.01
CTTATAAA	0.191 ± 0.0045
GTTCAATA	0.159 ± 0.039
ACCGCTTA	-0.0621 ± 0.13
CAGTCACC	-0.064 ± 0.14
ATTAACTA	0.283 ± 0.017
CGTTATAA	0.133 ± 0.02
ATGTCACA	0.131 ± 0.002
ACATGTGC	0.265 ± 0.089
TCATAGCA	0.108 ± 0.0018
ACGCACGT	0.288 ± 0.066
CGCTCGCA	-0.00112 ± 0.055
CAACGGCC	-0.206 ± 0.059
AGACCAGA	-0.0423 ± 0.084
ATTAATAA	0.274 ± 0.0099
CAGACAGA	-0.0661 ± 0.06
CCGTGACG	-0.149 ± 0.01
AAGCACGG	-0.0498 ± 0.039
CTATACTA	0.081 ± 0.083
ATTAACTC	0.173 ± 0.0096
ACACAAAC	0.25 ± 0.056

Sequence	PBM 8-mer E-score
AGACGTGC	-0.0738 ± 0.042
ACGTGTCC	0.166 ± 0.052
ATTTACCC	0.0541 ± 0.029
CCGTGTTA	0.103 ± 0.017
GTCTAGTA	0.252 ± 0.03
ACGGAATA	-0.0839 ± 0.0017
AGCGTGAG	0.0998 ± 0.075
CTAAAGTC	-0.208 ± 0.11
ATACGATA	0.244 ± 0.053
CATGCTGA	0.2602 ± 0.0021
CTCCTAGC	-0.136 ± 0.081
AGCAAATG	0.0747 ± 0.051
ACAACATG	0.265 ± 0.008
GATGTTTA	0.0668 ± 0.12
GTAACACA	0.26 ± 0.11
ATACATAC	0.169 ± 0.017
TCAGTAAA	0.013 ± 0.12
ACGGTCCT	-0.272 ± 0.044
TACAATAA	0.33 ± 0.008
CACGCGTA	0.248 ± 0.051
ACGGCACC	-0.104 ± 0.13
TATGGAAA	0.148 ± 0.034
